The whole screen tested about 5,500 compounds, of which about 2,000 (36%) were called active. Roughly 18% stayed inconclusive and do not appear here. No stated cut-off is given here; in the data, active means normalized growth mostly below about 0.91 (no sharp cut-off); inconclusive means no clear call, values can overlap the other calls; inactive means mostly above about 0.92. This is one part of the list.
Assay: chemical genetic growth profiling, strain panel (AID 1159580);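 further: tested at 20 µM; growth read once vehicle control cultures reached saturation at 30 °C; 1 = growth at the plate median or of vehicle wells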
Conditions: growth OD

Measured: normalized growth

OC[C@H]1O[C@@H](O[C@@H]2[C@@H](CO)O[C@](O)(CO)[C@H]2O)[C@H](O)[C@@H](O)[C@H]1O
inactive: S. cerevisiae deletion strains, locus YKL009W, strain mrt4, stronger effect = lower value 1 | S. cerevisiae deletion strains, locus YKL068W, stronger effect = lower value 0.987 | S. cerevisiae deletion strains, locus YKL085W, strain MDH1 (second series), stronger effect = lower value 0.976 | S. cerevisiae deletion strains, locus YKL085W, strain MDH1, stronger effect = lower value 0.976 | S. cerevisiae deletion strains, locus YKL160W, strain elf1, stronger effect = lower value 1 | S. cerevisiae deletion strains, locus YKR001C, strain vps1, stronger effect = lower value 1.01 | S. cerevisiae deletion strains, locus YKR026C, strain gcn3, stronger effect = lower value 1.01 | S. cerevisiae deletion strains, locus YKR091W, strain srl3, stronger effect = lower value 1.01 | S. cerevisiae deletion strains, locus YLL001W, strain dnm1, stronger effect = lower value 0.999 | S. cerevisiae deletion strains, locus YLL026W, stronger effect = lower value 1.01 | S. cerevisiae deletion strains, locus YLL041C, strain sdh2, stronger effect = lower value 1.01 | S. cerevisiae deletion strains, locus YLR027C, strain aat2, stronger effect = lower value 1.01 | S. cerevisiae deletion strains, locus YLR039C, strain RIC1, stronger effect = lower value 0.968 | S. cerevisiae deletion strains, locus YLR058C, strain SHM2, stronger effect = lower value 0.986 | S. cerevisiae deletion strains, locus YLR102C, strain apc9, stronger effect = lower value 0.981 | S. cerevisiae deletion strains, locus YLR113W, strain HOG1, stronger effect = lower value 1.02 | S. cerevisiae deletion strains, locus YLR221C, strain rsa3, stronger effect = lower value 1 | S. cerevisiae deletion strains, locus YLR258W, strain gsy2, stronger effect = lower value 0.998 | S. cerevisiae deletion strains, locus YLR262C, strain YPT6 (second series), stronger effect = lower value 1.03 | S. cerevisiae deletion strains, locus YLR262C, strain YPT6, stronger effect = lower value 1.03 | S. cerevisiae deletion strains, locus YLR268W, strain sec22, stronger effect = lower value 0.972 | S. cerevisiae deletion strains, locus YLR320W, strain mms22, stronger effect = lower value 0.996 | S. cerevisiae deletion strains, locus YLR330W, strain CHS5, stronger effect = lower value 0.994 | S. cerevisiae deletion strains, locus YLR342W, strain FKS1 (second series), stronger effect = lower value 0.994 | S. cerevisiae deletion strains, locus YLR342W, strain FKS1, stronger effect = lower value 1.02 | S. cerevisiae deletion strains, locus YLR357W, strain rsc2, stronger effect = lower value 0.995 | S. cerevisiae deletion strains, locus YLR370C, strain arc18, stronger effect = lower value 1.02 | S. cerevisiae deletion strains, locus YLR371W, strain rom2, stronger effect = lower value 0.974 | S. cerevisiae deletion strains, locus YLR384C, strain iki3, stronger effect = lower value 1.01 | S. cerevisiae deletion strains, locus YLR418C, strain cdc73, stronger effect = lower value 0.954 | S. cerevisiae deletion strains, locus YML016C, strain PPZ1, stronger effect = lower value 0.993 | S. cerevisiae deletion strains, locus YML032C, strain rad52, stronger effect = lower value 0.988 | S. cerevisiae deletion strains, locus YML120C, strain ndi1, stronger effect = lower value 0.99 | S. cerevisiae deletion strains, locus YML124C, strain tub3, stronger effect = lower value 1 | S. cerevisiae deletion strains, locus YMR058W, strain fet3, stronger effect = lower value 1.01 | S. cerevisiae deletion strains, locus YMR078C, strain ctf18, stronger effect = lower value 0.959 | S. cerevisiae deletion strains, locus YMR125W, strain sto1, stronger effect = lower value 0.996 | S. cerevisiae deletion strains, locus YMR129W, stronger effect = lower value 1.01 | S. cerevisiae deletion strains, locus YMR205C, strain PFK2, stronger effect = lower value 1.03 | S. cerevisiae deletion strains, locus YMR223W, strain ubp8, stronger effect = lower value 0.962 | S. cerevisiae deletion strains, locus YMR231W, strain pep5, stronger effect = lower value 1.01 | S. cerevisiae deletion strains, locus YMR307W, strain GAS1, stronger effect = lower value 1 | S. cerevisiae deletion strains, locus YNL067W, strain RPL9B, stronger effect = lower value 1 | S. cerevisiae deletion strains, locus YNL071W, strain lat1, stronger effect = lower value 1.01 | S. cerevisiae deletion strains, locus YNL183C, strain NPR1, stronger effect = lower value 0.959 | S. cerevisiae deletion strains, locus YNL209W, strain ssb2, stronger effect = lower value 1 | S. cerevisiae deletion strains, locus YNL233W, strain BNI4, stronger effect = lower value 0.989 | S. cerevisiae deletion strains, locus YNL248C, strain rpa49, stronger effect = lower value 1.03 | S. cerevisiae deletion strains, locus YNL250W, strain rad50, stronger effect = lower value 0.954 | S. cerevisiae deletion strains, locus YNL271C, strain bni1, stronger effect = lower value 0.966 | S. cerevisiae deletion strains, locus YNL298W, strain CLA4, stronger effect = lower value 0.975 | S. cerevisiae deletion strains, locus YNL307C, strain MCK1, stronger effect = lower value 0.972 | S. cerevisiae deletion strains, locus YNL322C, strain KRE1 (second series), stronger effect = lower value 1.02 | S. cerevisiae deletion strains, locus YNL322C, strain KRE1, stronger effect = lower value 0.996 | S. cerevisiae deletion strains, locus YNR049C, strain mso1, stronger effect = lower value 1.01 | S. cerevisiae deletion strains, locus YNR052C, strain pop2, stronger effect = lower value 0.979 | S. cerevisiae deletion strains, locus YOL006C, strain TOP1, stronger effect = lower value 0.965 | S. cerevisiae deletion strains, locus YOL012C, strain htz1 0.596 | S. cerevisiae deletion strains, locus YOL147C, strain pex11, stronger effect = lower value 0.982 | S. cerevisiae deletion strains, locus YOR001W, strain rrp6, stronger effect = lower value 1 | S. cerevisiae deletion strains, locus YOR061W, strain CKA2, stronger effect = lower value 0.985 | S. cerevisiae deletion strains, locus YOR069W, strain VPS5, stronger effect = lower value 0.989 | S. cerevisiae deletion strains, locus YOR070C, strain gyp1, stronger effect = lower value 1 | S. cerevisiae deletion strains, locus YOR080W, strain dia2, stronger effect = lower value 1.01 | S. cerevisiae deletion strains, locus YOR083W, strain WHI5, stronger effect = lower value 0.989 | S. cerevisiae deletion strains, locus YOR106W, strain vam3, stronger effect = lower value 1.02 | S. cerevisiae deletion strains, locus YOR136W, strain idh2, stronger effect = lower value 0.981 | S. cerevisiae deletion strains, locus YOR144C, strain elg1, stronger effect = lower value 0.98 | S. cerevisiae deletion strains, locus YOR184W, strain ser1, stronger effect = lower value 0.971 | S. cerevisiae deletion strains, locus YOR231W, strain MKK1, stronger effect = lower value 0.98 | S. cerevisiae deletion strains, locus YOR265W, strain rbl2, stronger effect = lower value 1.01 | S. cerevisiae deletion strains, locus YOR270C, strain vph1, stronger effect = lower value 1.06 | S. cerevisiae deletion strains, locus YOR290C, strain snf2, stronger effect = lower value 0.992 | S. cerevisiae deletion strains, locus YOR316C, strain cot1, stronger effect = lower value 0.976 | S. cerevisiae deletion strains, locus YPL051W, strain arl3, stronger effect = lower value 1.01 | S. cerevisiae deletion strains, locus YPL078C, strain atp4, stronger effect = lower value 1.01 | S. cerevisiae deletion strains, locus YPL106C, strain sse1, stronger effect = lower value 1 | S. cerevisiae deletion strains, locus YPL240C, strain hsp82, stronger effect = lower value 1.03 | S. cerevisiae deletion strains, locus YPL241C, strain CIN2, stronger effect = lower value 0.998 | S. cerevisiae deletion strains, locus YPL256C, strain CLN2, stronger effect = lower value 0.957 | S. cerevisiae deletion strains, locus YPR119W, strain clb2, stronger effect = lower value 0.978 | S. cerevisiae deletion strains, locus YPR141C, strain kar3, stronger effect = lower value 0.968 | S. cerevisiae deletion strains, locus YPR163C, strain tif3, stronger effect = lower value 0.972 | S. cerevisiae deletion strains, locus YPR167C, strain met16, stronger effect = lower value 0.985 | S. cerevisiae deletion strains, strain wtn01, stronger effect = lower value 0.967 | S. cerevisiae strains, strain wild type, stronger effect = lower value 0.999
